# Many of the other results were omitted from the sample, so the strongest signals are more common in it than they were.
# B1: Gal 7 (Homo sapiens) (protein)
# chain: MSNVPHKSSLPEGIRPGTVLRIRGLVPPNASRFHVNLLCGEEGGSDAALHFNPRLDTSEVVFNSKEGGSWGREESGPGVPFGRGQPFEVLIIASDDGFKAVVGDAQYHHFRHRLPLARVRLVEVGGDVQLDSVRIF
# Assays:
# Assay in all cases: glycan array binding signal (z-score within array); higher = stronger binding
# Details in all cases: glycan notation: IUPAC condensed, linker removed; mutation: R74S
# [1] = molecular target: Fuc(a1-2)Gal(b1-3)GlcNAc(b1-3)[Neu5Ac(a2-6)Gal(b1-4)GlcNAc(b1-6)]Gal(b1-4)Glc
# Summary of the method: (§1)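 The Consortium for Functional Glycomics database supplied 3228 glycan arrays, of which those lacking an available protein sequence were dropped. The binding signal, a within-array Z-score, was averaged across arrays of the same protein sequence and across linkers. Negative scores can be read as non-binding.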
# Fuc(a1-2)Gal(b1-4)GlcNAc = molecular target: Fuc(a1-2)Gal(b1-4)GlcNAc
# Summary of the method: as §1
# [2] = molecular target: Fuc(a1-2)Gal(b1-4)GlcNAc(b1-2)Man(a1-3)[Fuc(a1-2)Gal(b1-4)GlcNAc(b1-2)Man(a1-6)]Man(b1-4)GlcNAc(b1-4)[Fuc(a1-6)]GlcNAc
# Summary of the method: as §1
# [3] = molecular target: Fuc(a1-2)Gal(b1-4)GlcNAc(b1-3)Gal(b1-4)GlcNAc(b1-2)Man(a1-3)[Fuc(a1-2)Gal(b1-4)GlcNAc(b1-3)Gal(b1-4)GlcNAc(b1-2)Man(a1-6)]Man(b1-4)GlcNAc(b1-4)GlcNAc
# Summary of the method: as §1
# [4] = molecular target: Fuc(a1-2)Gal(b1-4)GlcNAc(b1-6)GalNAc
# Summary of the method: as §1
# [5] = molecular target: Fuc(a1-2)Gal(b1-4)[Fuc(a1-3)]GlcNAc(b1-3)Gal(b1-4)[Fuc(a1-3)]GlcNAc(b1-3)Gal(b1-4)[Fuc(a1-3)]GlcNAc
# Summary of the method: as §1
# [6] = molecular target: Fuc(a1-2)Gal6S(b1-4)Glc6S
# Summary of the method: as §1
# [7] = molecular target: Fuc(a1-2)[Gal(a1-3)]Gal(b1-3)GlcNAc(b1-6)GalNAc
# Summary of the method: as §1
# [8] = molecular target: Fuc(a1-2)[Gal(a1-3)]Gal(b1-4)GlcNAc
# Summary of the method: as §1
# [9] = molecular target: Fuc(a1-2)[GalNAc(a1-3)]Gal(b1-3)GlcNAc(b1-2)Man(a1-3)[Fuc(a1-2)[GalNAc(a1-3)]Gal(b1-3)GlcNAc(b1-2)Man(a1-6)]Man(b1-4)GlcNAc(b1-4)GlcNAc
# Summary of the method: as §1
# [10] = molecular target: Fuc(a1-2)[GalNAc(a1-3)]Gal(b1-4)GlcNAc(b1-3)Gal(b1-4)GlcNAc(b1-3)Gal(b1-4)GlcNAc
# Summary of the method: as §1
# [11] = molecular target: Fuc(a1-3)[Gal(b1-4)]GlcNAc(b1-6)[Gal(b1-3)GlcNAc(b1-3)]Gal(b1-4)Glc
# Summary of the method: as §1
# Gal(a1-3)Gal(b1-4)Glc = molecular target: Gal(a1-3)Gal(b1-4)Glc
# Summary of the method: as §1
# [12] = molecular target: Gal(a1-4)Gal(b1-3)GlcNAc(b1-2)Man(a1-3)[Gal(a1-4)Gal(b1-3)GlcNAc(b1-2)Man(a1-6)]Man(b1-4)GlcNAc(b1-4)GlcNAc
# Summary of the method: as §1
# Gal(b1-3)Gal(b1-4)GlcNAc = molecular target: Gal(b1-3)Gal(b1-4)GlcNAc
# Summary of the method: as §1
# Gal(b1-3)GalNAc = molecular target: Gal(b1-3)GalNAc
# Summary of the method: as §1
# [13] = molecular target: Gal(b1-3)GlcNAc(b1-2)Man(a1-3)[Gal(b1-3)GlcNAc(b1-2)Man(a1-6)]Man(b1-4)GlcNAc(b1-4)[Fuc(a1-6)]GlcNAc
# Summary of the method: as §1
# Gal(b1-3)GlcNAc6S = molecular target: Gal(b1-3)GlcNAc6S
# Summary of the method: as §1
# [14] = molecular target: Gal(b1-3)[Fuc(a1-4)]GlcNAc(b1-6)GalNAc
# Summary of the method: as §1
# [15] = molecular target: Gal(b1-3)[Neu5Ac(a2-6)]GlcNAc(b1-4)Gal(b1-4)Glc
# Summary of the method: as §1
# [16] = molecular target: Gal(b1-4)GalNAc(a1-3)[Fuc(a1-2)]Gal(b1-4)GlcNAc
# Summary of the method: as §1
# [17] = molecular target: Gal(b1-4)GlcNAc(b1-3)Gal(b1-4)GlcNAc(b1-2)Man(a1-3)[Gal(b1-4)GlcNAc(b1-3)Gal(b1-4)GlcNAc(b1-2)Man(a1-6)]Man(b1-4)GlcNAc(b1-4)GlcNAc
# Summary of the method: as §1
# [18] = molecular target: Gal(b1-4)GlcNAc(b1-3)Gal(b1-4)GlcNAc(b1-2)[Gal(b1-4)GlcNAc(b1-3)Gal(b1-4)GlcNAc(b1-6)]Man(a1-6)[Gal(b1-4)GlcNAc(b1-3)Gal(b1-4)GlcNAc(b1-2)Man(a1-3)]Man(b1-4)GlcNAc(b1-4)GlcNAc
# Summary of the method: as §1
# [19] = molecular target: Gal(b1-4)GlcNAc(b1-3)Gal(b1-4)GlcNAc(b1-3)Gal(b1-4)GlcNAc(b1-2)[Gal(b1-4)GlcNAc(b1-3)Gal(b1-4)GlcNAc(b1-3)Gal(b1-4)GlcNAc(b1-6)]Man(a1-6)[Gal(b1-4)GlcNAc(b1-3)Gal(b1-4)GlcNAc(b1-3)Gal(b1-4)GlcNAc(b1-2)Man(a1-3)]Man(b1-4)GlcNAc(b1-4)[Fuc(a1-6)]GlcNAc
# Summary of the method: as §1
# [20] = molecular target: Gal(b1-4)GlcNAc(b1-3)Gal(b1-4)GlcNAc(b1-3)Gal(b1-4)GlcNAc(b1-3)Gal(b1-4)GlcNAc(b1-2)Man(a1-3)[Gal(b1-4)GlcNAc(b1-3)Gal(b1-4)GlcNAc(b1-3)Gal(b1-4)GlcNAc(b1-3)Gal(b1-4)GlcNAc(b1-2)Man(a1-6)]Man(b1-4)GlcNAc(b1-4)GlcNAc
# Summary of the method: as §1
binder,measurement,setting,value
B1,glycan array binding signal (z-score),[1],0.022
same,glycan array binding signal (z-score),Fuc(a1-2)Gal(b1-4)GlcNAc,-0.214
same,glycan array binding signal (z-score),[2],1.07
same,glycan array binding signal (z-score),[3],13.1
same,glycan array binding signal (z-score),[4],0.439
same,glycan array binding signal (z-score),[5],0.209
same,glycan array binding signal (z-score),[6],0.38
same,glycan array binding signal (z-score),[7],-0.325
same,glycan array binding signal (z-score),[8],-0.56
same,glycan array binding signal (z-score),[9],-0.27
same,glycan array binding signal (z-score),[10],-0.239
same,glycan array binding signal (z-score),[11],0.106
same,glycan array binding signal (z-score),Gal(a1-3)Gal(b1-4)Glc,0.28
same,glycan array binding signal (z-score),[12],-0.347
same,glycan array binding signal (z-score),Gal(b1-3)Gal(b1-4)GlcNAc,-0.425
same,glycan array binding signal (z-score),Gal(b1-3)GalNAc,-0.37
same,glycan array binding signal (z-score),[13],0.404
same,glycan array binding signal (z-score),Gal(b1-3)GlcNAc6S,-0.422
same,glycan array binding signal (z-score),[14],-0.149
same,glycan array binding signal (z-score),[15],-0.354
same,glycan array binding signal (z-score),[16],-0.282
same,glycan array binding signal (z-score),[17],3.67
same,glycan array binding signal (z-score),[18],1.49
same,glycan array binding signal (z-score),[19],3.31
same,glycan array binding signal (z-score),[20],5.53

# Source: the supplement of paper PMC8728848
